# Compound activity from PubChem BioAssay.
# BRCA1 expr up: increases BRCA1 expression. MCF7-BRCA1-FFLuc reporter, luminescence, 48 h; response scale: scaled: vehicle 0%, 10 µM genistein 100%. Potency, µM (series often up to 46.1 µM), hits mostly activators. 380,000 compounds, 1.1% hits. AID 624202; also: nearly all actives have a fitted effect of over 80% in size
#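 Using MCF7 cells harboring a BRCA1 firefly luciferase reporter, plated 2 h before compound pinning, the screen measured luminescence after 48 h incubation. Responses were normalized to DMSO and 10 microM genistein, then fitted for concentration-effect.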
# IL-2 act: IL-2 activation. IL-2 activation reporter assay, cell-based qHTS; stimulated with anti-CD3/CD4/CD28 beads; in transgenic mouse T cells. activation, % (series mostly up to about 46 µM). 360,000 compounds, 0.065% hits; in the data active = activation above about 50%; inconclusive = mostly about 30% to 49%
#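 First, unstimulated transgenic mouse T cells were exposed to compound for 60 min. Next, anti-CD3/anti-CD4-coated beads with anti-CD28 were added. Finally, after 18 h at 37 degrees C, EGFP and DsRed were imaged.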
# ELG1 repair inh: inhibitors of ELG1-dependent DNA repair in HEK293T cells; Potency, µM (series often up to 46.1 µM), usual class: inhibitors; AID 504467; 330,000 compounds, 2.3% hits; HEK293T ELG1-luciferase reporter, luminescence, 16 h; DNA damage induced by 5-fluorouridine; also: nearly all actives have a fitted effect of over 55% in size
#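 DMSO vehicle served as the neutral condition. Each well held 2,000 cells given 5-fluorouridine plus compound; after 16 hr at 37 °C/5% CO2, ONE-Glo was added and luciferase measured 30 min later.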
# Nrf2 ARE act: Nrf2 pathway activation; AREc32 ARE-luciferase reporter (MCF7-derived line), luminescence, 24 h; Potency, µM (doses to about 46.1 µM), hits mostly activators; 410,000 compounds, 0.31% hits; AID 624171; also: nearly all actives have a fitted effect of over 65% in size
#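 AREc32 cells carrying an ARE-driven firefly luciferase reporter were seeded at 1000 cells/well in OPTI-MEM with 5% FBS, then exposed to compound for 24 hr at 37 deg C. Luminescence was read with Steady-Glo after 30 min at RT.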
# Hits are given with their value; i = inactive; ? = inconclusive; nt = no result shown; [ ] = remark or other dose. A selection: hits, their analogues and other compounds. The true share with any hit is near 3.1%. Unless noted, calls follow the shape of the dose curve; as a rule, active = well fitted curve in the direction sought with a large enough effect; inconclusive = small, poorly fitted or top-dose-only effect, or another doubt; inactive = no such curve, though single readings can be large; an effect the other way counts as inactive or inconclusive.
SMILES,BRCA1 expr up,IL-2 act,ELG1 repair inh,Nrf2 ARE act
COc1ccc(C(=O)C2CCCN(C(=O)c3noc4c3CCCC4)C2)c(C)c1 (centres undefined),i,i,26µM,i
c1ccc2c(CCNc3ncnc4nc[nH]c34)cccc2c1,i,i,23µM,i
Cc1ccccc1CNC(=O)C1CCN(S(=O)(=O)Cc2ccccc2)CC1,nt,nt,nt,i
CSC1=NC(C)(C)C=C(/C=C/c2c(Cl)cccc2Cl)N1,i,i,i,?
CCOC(=O)c1c(C)[nH]c(C(=O)N(C)Cc2cccc(OC)c2OC)c1C,i,i,16µM,i
CC/C(=N/Nc1ccc(Cl)cc1)c1cnnc(SC)n1,i,i,i,i
CCOc1ccc(C(=O)CC(NCc2cccs2)C(=O)O)cc1 (centres undefined),i,i,i,11µM
COc1ccc(-c2c[n+](CC(=O)c3cccs3)c3n2CCC3)cc1,i,i,23.1µM,i
CC(Sc1ccc2c(c1)OCCO2)C(=O)Nc1ccc2c(c1)OCO2 (centres undefined),i,i,i,i
CCOC(=O)C1(Cc2ccccc2)CCCN(C(=O)COc2ccccc2OC)C1 (centres undefined),10µM,i,nt,i
CC1=CC(C)C(/C=N/N=C(N)N)C(C)C1 (centres undefined),i,i,5.8µM,i
O=C(CSc1nnc(-c2ccco2)n1Cc1ccccc1)c1ccccc1,4µM,i,?,i
CN(CCc1ccccc1)C(=O)c1cccc(NC(=O)Cc2cccc([N+](=O)[O-])c2)c1,i,i,23.1µM,i
COC(=O)C1=C(C)N(c2ccc(C)c(C)c2)/C(=C/c2ccco2)C1=O,i,71,i,i
Cc1ccc2c(c1)N(C(=O)N1CCC(C(=O)NCc3cccc(Br)c3)CC1)CCO2,nt,nt,nt,i
Cc1ccc(Cn2ccnc2C(=O)Nc2ccccc2)cc1,13µM,i,?,i
CNC(=S)N(C)[C@H]1c2c(ccc3ccccc23)OC[C@H]1CO,i,i,23µM,i[9.22 µM]
COc1ccc(CN2CCN(C(=O)CCC(=O)Nc3nnc(CC(C)C)s3)CC2)cc1F,i,i,5.8µM,i
O=C1c2ccccc2-n2c1nc1ccccc1c2=O,i,i,?,i
O=c1oc2ccc(F)cc2cc1-c1nc(-c2cccs2)no1,nt,nt,nt,i
CCN(c1ccccc1)S(=O)(=O)c1ccc(Cl)c(NC(=O)Nc2ccc(Cl)cc2C#N)c1,i,i,i,i
CCN(CC)C(=O)CSc1nc(-c2ccccc2)cc(-c2ccc(OC)cc2)c1C#N,i,nt,nt,i
Cc1nc(N2CCN(c3ccccn3)CC2)c2c(C)c(C(=O)Nc3ccc(F)cc3Cl)sc2n1,i,i,?,i
COc1ccc(-c2nc(NC(=O)C3CCN(c4nc5ccccc5o4)CC3)sc2C)cc1,i,i,12µM,i
FC(F)(F)c1cccc(CN2CCN(c3ncccn3)CC2)c1,i,i,nt,i
SMILES,BRCA1 expr up,IL-2 act,ELG1 repair inh,Nrf2 ARE act
O=C(Nc1ccc(F)c(Cl)c1)N1CCCC1,i,i,i,i
Cc1ccccc1-n1nc(CSc2nc3ccccc3[nH]2)c(-c2ccccc2)c1N,i,i,?,i
COc1cccc(C(=O)Nc2nc3c(s2)CN(C)CC3)c1,14.1µM,i,?,i
CC(=O)Oc1c(Br)cc(N(C(C)=O)S(=O)(=O)c2ccccc2)c2ccccc12,i,i,23µM,i
CCNC(=O)/C(C#N)=C/c1c(N2CCN(c3ccc(OC)cc3)CC2)nc2c(C)cccn2c1=O,i,i,23.1µM,i
COc1ccc2[nH]c(=O)c(-c3noc(-c4ccccc4)n3)cc2c1,5.6µM,i,?,i
COC(=O)c1cc(OC)c(OC)cc1NC(=O)CCc1ccc(C)o1,i,i,?,i
O=C(NC1CCCCC1)C(c1cccnc1)N(C(=O)CCl)c1ccc(F)cc1 (centres undefined),i,i,21µM,?
Oc1c(N=NC(=S)Nc2ccccc2F)c2ccccc2n1Cc1cccc(Cl)c1,i,i,?,i
CCCCN=C1NN=C(c2ccc(C)c(C)c2)CS1,?,i,?,i
COCCCNC(=O)C(C#N)c1nc2ccccc2nc1N1CCN(Cc2ccccc2)CC1 (centres undefined),i,96,i,i
COc1cc(Cl)ccc1OCc1cc(C(=O)N2CCN(C)CC2)no1,i,i,i,i
Cc1ccc(NC(=O)c2ccc([N+](=O)[O-])s2)cc1S(=O)(=O)N1CCOCC1,i,i,6.51µM,?
Cc1cccc(-c2nc(CN3CCCC(C(=O)NCc4ccc(Cl)cc4)C3)c(C)o2)c1 (centres undefined),nt,nt,nt,i
CCOc1ccccc1C(=O)Nc1cc2c(cc1N1CCCC1)n(CC)c(=O)n2CC,i,i,8.2µM,i
O=C(OCc1cc(=O)n2nc(C3CC3)sc2n1)c1ccc(NC(=O)c2ccccc2Cl)cc1,nt,nt,nt,i
